Laboratory results from PubChem BioAssay (NCATS).
Records with an inconclusive call do not appear. A number with no mark means an inactive call. The source made the active and inactive calls. Calls come from the whole dose curve; as a rule, active = well fitted inhibition curve with a large enough effect; inconclusive = small, poorly fitted or top-dose-only effect; inactive = flat fitted curve, though single readings scatter.

tested on: MKL-2; assay: qHTS assay to identify novel small-molecules to repurpose for Merkel cell carcinoma treatment (AID 1296009); conditions: MCC and control cell lines, CellTiter-Glo viability, 72 h; series mostly up to 46 µM; activity change, negative = cytotoxicity: at the top concentration; note: nearly all actives have a fitted effect of over 60% in size
Outline: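 Dose-response viability screen; 72 hr exposure at 37 degree celsius; CellTiter-Glo added, 10 min room temperature, luminescence read; RLUs scaled between no-cell and DMSO wells.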
% is set by controls: 0 for no effect and ±100 for the full control effect; potency is the fitted concentration of half-maximal effect.

In order of falling “activity change, negative = cytotoxicity” value:
1. Nc1nccc(-c2ccc3noc(-c4ccc(Cl)cc4)c3c2)n1  30.5%
2. O=C(C1CC1)N1CC[C@@H](Cn2c(-c3ccc(-c4ccc5occc5c4)cc3)nc3cnccc32)C1  21.1%
3. O=S(=O)(N=Cc1c(O)ccc2ccccc12)c1cccs1  16.4%
4. Nc1cccc(S(=O)(=O)N2CCCN(S(=O)(=O)c3ccc4c(c3)OCCO4)CC2)c1  13.7%
5. O=C(C=Cc1ccc(/C=C/C(=O)Nc2ccc(C3=NCCN3)cc2)cc1)Nc1ccc(C2=NCCN2)cc1  4.03%
6. COc1ccc2nc(S(=O)Cc3ncc(C)c(OC)c3C)[nH]c2c1 (stereo not drawn)  2.44%
7. CN(C)c1ccc(Nc2nc(N)n(C(=O)c3c(F)cccc3F)n2)cc1  0.319%
8. COCCNCCCn1c(C(=O)CF)c(-c2ccc(C)cc2)c2c(N)ncnc21  -4.03%
9. COc1cc(F)c(F)c(Nc2ccc(I)cc2F)c1NS(=O)(=O)C1(C[C@H](O)CO)CC1  -7.14%
10. CCCCCCCc1ccc(CCc2cccc(O)c2C(=O)O)cc1  -8.86%
11. Nc1ncnc2nc(-c3ccc(N4CCOCC4)nc3)cc(-c3cccc(Br)c3)c12  -9.86%
12. c1ccc(-c2nn3c(c2-c2ccnc4cc(OCCN5CCOCC5)ccc24)CCC3)nc1  -10.6%
13. Cc1cccc(-c2nn(C(=S)Nc3ccccc3)cc2-c2ccnc3ccccc23)n1  -13.6%
14. COc1cc(Oc2ccnc3cc(OC)c(OC)cc23)ccc1NC(=O)NC(C)c1nccs1 (stereo not drawn)  -13.9%
15. N#Cc1ccc(C(c2ccc(C#N)cc2)n2cncn2)cc1  -19%
16. CN(C)c1ccc(C2Nc3ccc4ccccc4c3C3=C2C(=O)CC(C)(C)C3)cc1Br (stereo not drawn)  -20.9%
17. Cc1c(CCOc2ccc(C(=O)O)cc2)c2cc(Cl)ccc2n1C(c1ccccc1)c1ccccc1  -23.5%
18. COc1ccc2c3n(c(=NC(=O)c4cccnc4)nc2c1OC)CCN3  -25.6%
19. Cc1ccc(NC(=O)c2cccc(C(C)(C)C#N)c2)cc1Nc1ccc2ncn(C)c(=O)c2c1  -29.9%

`CCOC(=O)N[C@@H]1CC[C@@H]2[C@@H](C1)C[C@H]1C(=O)O[C@H](C)[C@H]1[C@@H]2C=Cc1ccc(-c2cccc(F)c2)cn1` was tested, and the Potency was 20.9 µM (active).
`COc1cc2nccc(Oc3ccc(NC(=O)NC4CC4)c(Cl)c3)c2cc1C(N)=O` was tested, and the Potency was 9.35 µM (active).
`CCn1cc(C(=O)O)c(=O)c2cc(F)c(N3CCNC(C)C3)c(F)c21` (stereo not drawn) was tested, and the Potency was “inactive”.
In the case of `CCOc1cc(N2CCC(O)CC2)ccc1Nc1ncc2c(n1)N(C)c1ccccc1C(=O)N2C`, the Potency is reported as 2.64 µM (active).
